According to the supplement of paper PMC11732987, “Enantioselective OTUD7B fragment discovery through chemoproteomics screening and high-throughput optimisation” (Communications Chemistry, 2025):

Legend:
Assay in all cases: log2 ratio of Biotin-Ahx-Ub-VS probe labelling (fragment/DMSO); higher = less target engagement (more negative = stronger competition), active = hit call of the paper (q ≤ 0.05, log2 ratio ≤ -1)
Settings in all cases: compound concentration: 200 uM; treatment time: 3 h
USP42 = target: T1, USP42 (UniProt Q9H9J4)
T1 sequence (whole entry): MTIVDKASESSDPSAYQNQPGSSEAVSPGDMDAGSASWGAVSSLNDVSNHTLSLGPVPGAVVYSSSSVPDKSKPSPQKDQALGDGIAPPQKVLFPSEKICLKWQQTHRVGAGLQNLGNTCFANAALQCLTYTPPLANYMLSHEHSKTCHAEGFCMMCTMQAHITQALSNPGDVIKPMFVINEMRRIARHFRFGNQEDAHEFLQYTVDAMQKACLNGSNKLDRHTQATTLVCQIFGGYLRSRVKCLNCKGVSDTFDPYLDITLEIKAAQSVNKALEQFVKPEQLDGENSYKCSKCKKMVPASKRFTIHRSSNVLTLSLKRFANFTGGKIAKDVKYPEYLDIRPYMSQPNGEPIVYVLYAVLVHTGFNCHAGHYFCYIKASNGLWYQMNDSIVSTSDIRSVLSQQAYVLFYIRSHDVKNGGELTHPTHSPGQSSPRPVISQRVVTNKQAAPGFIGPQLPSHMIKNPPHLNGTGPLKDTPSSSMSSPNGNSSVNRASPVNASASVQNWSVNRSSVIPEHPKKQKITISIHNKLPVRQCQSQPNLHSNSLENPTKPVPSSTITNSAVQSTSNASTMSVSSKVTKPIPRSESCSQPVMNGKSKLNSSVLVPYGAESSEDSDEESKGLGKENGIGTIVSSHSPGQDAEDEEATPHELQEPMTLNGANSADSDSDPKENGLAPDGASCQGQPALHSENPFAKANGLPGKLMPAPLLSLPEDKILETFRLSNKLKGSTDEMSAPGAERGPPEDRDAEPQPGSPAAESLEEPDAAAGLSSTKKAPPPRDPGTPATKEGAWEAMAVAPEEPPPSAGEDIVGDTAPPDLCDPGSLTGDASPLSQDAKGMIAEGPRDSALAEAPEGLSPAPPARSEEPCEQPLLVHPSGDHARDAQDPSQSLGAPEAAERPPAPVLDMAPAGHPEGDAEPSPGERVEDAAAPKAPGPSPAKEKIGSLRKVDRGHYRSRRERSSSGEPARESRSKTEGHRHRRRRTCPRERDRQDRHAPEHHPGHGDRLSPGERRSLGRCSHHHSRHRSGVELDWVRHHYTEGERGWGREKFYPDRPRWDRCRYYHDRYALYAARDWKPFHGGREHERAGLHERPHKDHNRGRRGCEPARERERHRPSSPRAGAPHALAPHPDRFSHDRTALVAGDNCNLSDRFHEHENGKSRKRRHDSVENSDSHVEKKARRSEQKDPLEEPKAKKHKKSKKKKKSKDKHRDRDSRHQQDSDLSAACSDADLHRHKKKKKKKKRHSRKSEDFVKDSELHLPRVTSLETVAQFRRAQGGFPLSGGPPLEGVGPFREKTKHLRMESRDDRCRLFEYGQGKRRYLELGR
Procedure, shortened: (§1)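 Triplicate samples of HEK293T lysate, 495 µg each, received fragment at 200 µM or vehicle for 3 h, followed by Biotin-Ahx-Ub-VS (0.5 µM final) for 1 h. After NeutrAvidin enrichment of labelled DUBs and LysC/trypsin digestion, peptides were run by diaPASEF LC-MS/MS. The values are average log2 fragment/vehicle ratios from global-median-normalised Spectronaut label-free quantities, tested by unpaired t-test on proteins having ≥2 unique peptides.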

USP46 = USP46 (UniProt P62068)
Chain of USP46 (P62068 whole entry): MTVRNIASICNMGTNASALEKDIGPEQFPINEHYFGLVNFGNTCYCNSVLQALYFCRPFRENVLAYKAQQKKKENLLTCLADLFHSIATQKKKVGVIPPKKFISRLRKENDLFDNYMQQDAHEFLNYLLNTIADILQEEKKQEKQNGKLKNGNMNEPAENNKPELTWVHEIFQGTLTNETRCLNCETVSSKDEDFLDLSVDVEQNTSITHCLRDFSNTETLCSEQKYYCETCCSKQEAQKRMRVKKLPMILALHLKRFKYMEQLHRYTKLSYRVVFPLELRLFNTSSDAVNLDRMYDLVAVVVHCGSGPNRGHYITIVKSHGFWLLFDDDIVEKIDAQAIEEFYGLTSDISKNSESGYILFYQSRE
Procedure, shortened: as §1

USP47 = target: T2, USP47 (UniProt Q96K76)
T2 sequence (whole entry): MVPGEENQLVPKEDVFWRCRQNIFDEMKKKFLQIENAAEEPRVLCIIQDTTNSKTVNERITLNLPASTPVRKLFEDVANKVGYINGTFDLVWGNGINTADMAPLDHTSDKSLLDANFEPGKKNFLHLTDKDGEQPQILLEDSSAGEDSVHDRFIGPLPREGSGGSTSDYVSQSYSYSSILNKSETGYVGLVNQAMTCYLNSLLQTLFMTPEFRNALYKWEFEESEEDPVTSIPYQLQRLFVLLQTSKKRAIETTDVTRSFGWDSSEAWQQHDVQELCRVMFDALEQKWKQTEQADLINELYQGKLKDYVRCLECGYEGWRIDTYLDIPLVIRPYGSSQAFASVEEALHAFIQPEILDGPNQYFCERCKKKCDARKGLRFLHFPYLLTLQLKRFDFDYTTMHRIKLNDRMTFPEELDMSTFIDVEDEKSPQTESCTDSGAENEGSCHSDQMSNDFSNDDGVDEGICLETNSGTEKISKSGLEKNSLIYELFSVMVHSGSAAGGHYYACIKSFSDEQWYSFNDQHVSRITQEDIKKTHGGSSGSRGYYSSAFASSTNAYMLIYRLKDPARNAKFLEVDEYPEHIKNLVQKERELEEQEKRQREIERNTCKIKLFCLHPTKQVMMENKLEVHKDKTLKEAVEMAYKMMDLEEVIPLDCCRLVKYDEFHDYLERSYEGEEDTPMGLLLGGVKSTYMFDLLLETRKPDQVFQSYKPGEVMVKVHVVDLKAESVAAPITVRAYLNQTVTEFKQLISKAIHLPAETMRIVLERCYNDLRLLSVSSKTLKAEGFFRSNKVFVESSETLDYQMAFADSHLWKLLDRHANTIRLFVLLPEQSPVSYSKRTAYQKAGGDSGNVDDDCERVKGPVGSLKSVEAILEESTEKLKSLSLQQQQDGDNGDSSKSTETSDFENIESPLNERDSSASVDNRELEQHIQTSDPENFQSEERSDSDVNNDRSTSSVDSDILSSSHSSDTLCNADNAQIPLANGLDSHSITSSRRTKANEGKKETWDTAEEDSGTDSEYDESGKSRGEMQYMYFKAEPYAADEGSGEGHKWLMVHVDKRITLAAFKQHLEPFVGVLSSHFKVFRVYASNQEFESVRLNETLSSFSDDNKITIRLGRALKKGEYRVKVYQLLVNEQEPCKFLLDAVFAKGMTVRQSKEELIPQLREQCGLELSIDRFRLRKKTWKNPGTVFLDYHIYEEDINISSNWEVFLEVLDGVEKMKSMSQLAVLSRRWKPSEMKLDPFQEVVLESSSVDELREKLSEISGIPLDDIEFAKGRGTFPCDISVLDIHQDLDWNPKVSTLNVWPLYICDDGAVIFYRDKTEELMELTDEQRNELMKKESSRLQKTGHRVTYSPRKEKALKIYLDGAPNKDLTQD
Procedure, shortened: as §1

USP48 = target: T3, USP48 (UniProt Q86UV5)
T3 sequence (whole entry): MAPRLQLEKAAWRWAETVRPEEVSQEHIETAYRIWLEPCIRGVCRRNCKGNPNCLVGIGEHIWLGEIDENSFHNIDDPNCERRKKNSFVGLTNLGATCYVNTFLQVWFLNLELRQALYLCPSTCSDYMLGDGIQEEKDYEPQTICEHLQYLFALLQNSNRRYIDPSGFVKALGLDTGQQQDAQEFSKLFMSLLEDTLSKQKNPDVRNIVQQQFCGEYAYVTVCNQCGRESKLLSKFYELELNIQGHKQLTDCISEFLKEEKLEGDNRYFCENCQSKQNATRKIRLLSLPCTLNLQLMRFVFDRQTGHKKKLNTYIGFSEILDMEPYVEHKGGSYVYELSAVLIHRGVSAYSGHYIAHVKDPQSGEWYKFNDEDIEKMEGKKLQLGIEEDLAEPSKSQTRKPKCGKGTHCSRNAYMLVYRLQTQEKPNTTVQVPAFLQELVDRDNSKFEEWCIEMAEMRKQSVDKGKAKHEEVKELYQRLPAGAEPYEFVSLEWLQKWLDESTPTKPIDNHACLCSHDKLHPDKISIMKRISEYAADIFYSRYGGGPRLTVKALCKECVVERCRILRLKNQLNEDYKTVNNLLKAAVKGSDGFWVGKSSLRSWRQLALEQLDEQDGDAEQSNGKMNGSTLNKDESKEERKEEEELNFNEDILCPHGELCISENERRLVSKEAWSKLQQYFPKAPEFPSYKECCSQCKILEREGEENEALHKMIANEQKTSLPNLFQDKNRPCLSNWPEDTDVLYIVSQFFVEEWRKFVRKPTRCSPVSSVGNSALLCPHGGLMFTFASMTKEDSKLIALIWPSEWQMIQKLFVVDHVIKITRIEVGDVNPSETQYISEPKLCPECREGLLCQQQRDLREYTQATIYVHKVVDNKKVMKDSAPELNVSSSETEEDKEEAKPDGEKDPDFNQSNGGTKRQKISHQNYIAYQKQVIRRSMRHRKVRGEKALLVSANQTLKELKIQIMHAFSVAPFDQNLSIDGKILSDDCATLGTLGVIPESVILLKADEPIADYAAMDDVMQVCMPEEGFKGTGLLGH
Procedure, shortened: as §1

USP5 = target: T4, USP5 (UniProt P45974)
T4 sequence (whole entry): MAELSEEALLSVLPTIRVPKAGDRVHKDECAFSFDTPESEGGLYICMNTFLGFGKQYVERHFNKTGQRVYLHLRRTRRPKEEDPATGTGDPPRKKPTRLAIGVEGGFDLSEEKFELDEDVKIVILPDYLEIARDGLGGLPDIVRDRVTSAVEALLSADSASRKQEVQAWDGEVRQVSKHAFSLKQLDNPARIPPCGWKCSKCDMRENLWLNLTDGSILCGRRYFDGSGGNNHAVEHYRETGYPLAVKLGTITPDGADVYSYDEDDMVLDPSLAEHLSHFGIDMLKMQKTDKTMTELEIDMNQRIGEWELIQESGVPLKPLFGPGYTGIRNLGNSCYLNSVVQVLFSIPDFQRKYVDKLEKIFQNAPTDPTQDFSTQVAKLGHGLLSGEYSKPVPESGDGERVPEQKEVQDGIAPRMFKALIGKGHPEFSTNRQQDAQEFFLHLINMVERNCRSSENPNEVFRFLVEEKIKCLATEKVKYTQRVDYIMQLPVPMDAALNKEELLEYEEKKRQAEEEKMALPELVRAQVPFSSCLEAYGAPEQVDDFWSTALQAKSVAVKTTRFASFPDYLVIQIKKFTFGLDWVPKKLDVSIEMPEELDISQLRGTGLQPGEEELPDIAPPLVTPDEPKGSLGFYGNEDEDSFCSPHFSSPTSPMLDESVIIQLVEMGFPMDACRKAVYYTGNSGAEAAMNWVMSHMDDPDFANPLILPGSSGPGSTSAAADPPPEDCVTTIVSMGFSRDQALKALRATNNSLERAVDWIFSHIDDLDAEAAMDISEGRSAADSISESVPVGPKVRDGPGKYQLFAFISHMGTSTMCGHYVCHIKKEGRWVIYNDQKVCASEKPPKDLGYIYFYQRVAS
Procedure, shortened: as §1

USP54 = USP54 (UniProt Q70EL1)
Chain of USP54 (Q70EL1 whole entry): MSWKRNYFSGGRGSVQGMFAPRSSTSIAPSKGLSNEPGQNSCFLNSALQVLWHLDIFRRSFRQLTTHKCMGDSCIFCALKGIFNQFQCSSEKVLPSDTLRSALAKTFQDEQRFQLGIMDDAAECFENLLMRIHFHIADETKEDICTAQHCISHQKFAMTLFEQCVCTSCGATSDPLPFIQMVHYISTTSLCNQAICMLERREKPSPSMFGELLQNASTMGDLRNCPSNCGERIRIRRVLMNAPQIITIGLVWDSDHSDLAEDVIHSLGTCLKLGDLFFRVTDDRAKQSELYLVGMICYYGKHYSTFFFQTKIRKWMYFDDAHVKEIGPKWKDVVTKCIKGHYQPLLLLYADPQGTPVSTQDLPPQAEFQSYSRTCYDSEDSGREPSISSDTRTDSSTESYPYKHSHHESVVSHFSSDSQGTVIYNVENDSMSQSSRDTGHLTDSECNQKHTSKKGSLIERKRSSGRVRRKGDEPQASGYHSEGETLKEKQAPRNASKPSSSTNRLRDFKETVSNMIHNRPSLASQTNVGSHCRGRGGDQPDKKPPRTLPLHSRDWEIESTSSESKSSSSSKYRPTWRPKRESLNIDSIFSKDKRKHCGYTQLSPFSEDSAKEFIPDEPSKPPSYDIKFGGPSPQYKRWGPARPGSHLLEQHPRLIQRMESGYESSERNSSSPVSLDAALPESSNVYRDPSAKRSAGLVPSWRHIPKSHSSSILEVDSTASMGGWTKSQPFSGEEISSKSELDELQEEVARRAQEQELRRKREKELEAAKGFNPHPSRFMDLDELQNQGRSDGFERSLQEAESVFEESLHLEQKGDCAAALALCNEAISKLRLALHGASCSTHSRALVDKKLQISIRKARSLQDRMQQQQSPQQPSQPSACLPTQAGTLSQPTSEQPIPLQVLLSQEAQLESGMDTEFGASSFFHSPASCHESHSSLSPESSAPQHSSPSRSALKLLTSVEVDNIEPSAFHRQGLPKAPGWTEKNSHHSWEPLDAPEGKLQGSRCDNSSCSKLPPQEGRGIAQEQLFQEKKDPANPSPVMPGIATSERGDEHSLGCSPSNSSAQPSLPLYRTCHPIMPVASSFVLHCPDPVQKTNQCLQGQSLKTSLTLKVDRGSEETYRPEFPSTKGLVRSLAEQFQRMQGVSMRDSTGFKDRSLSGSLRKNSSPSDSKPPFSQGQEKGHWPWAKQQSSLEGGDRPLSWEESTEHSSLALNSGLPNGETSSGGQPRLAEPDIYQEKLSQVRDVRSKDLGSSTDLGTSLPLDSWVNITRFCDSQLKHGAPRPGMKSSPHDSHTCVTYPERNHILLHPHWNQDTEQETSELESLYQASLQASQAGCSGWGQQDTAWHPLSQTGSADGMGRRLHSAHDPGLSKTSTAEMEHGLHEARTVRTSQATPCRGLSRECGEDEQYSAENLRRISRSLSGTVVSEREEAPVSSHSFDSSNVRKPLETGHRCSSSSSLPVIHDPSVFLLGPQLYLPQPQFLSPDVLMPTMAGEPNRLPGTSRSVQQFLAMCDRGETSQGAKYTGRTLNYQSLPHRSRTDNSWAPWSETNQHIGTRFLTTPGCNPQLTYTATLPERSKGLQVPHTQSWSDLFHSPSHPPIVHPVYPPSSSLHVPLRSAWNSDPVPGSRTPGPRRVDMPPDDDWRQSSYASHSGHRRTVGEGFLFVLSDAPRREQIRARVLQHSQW
Procedure, shortened: as §1

USP7 = USP7 (UniProt Q93009)
Procedure, shortened: as §1

USP8 = target: T5, USP8 (UniProt P40818)
T5 sequence (whole entry): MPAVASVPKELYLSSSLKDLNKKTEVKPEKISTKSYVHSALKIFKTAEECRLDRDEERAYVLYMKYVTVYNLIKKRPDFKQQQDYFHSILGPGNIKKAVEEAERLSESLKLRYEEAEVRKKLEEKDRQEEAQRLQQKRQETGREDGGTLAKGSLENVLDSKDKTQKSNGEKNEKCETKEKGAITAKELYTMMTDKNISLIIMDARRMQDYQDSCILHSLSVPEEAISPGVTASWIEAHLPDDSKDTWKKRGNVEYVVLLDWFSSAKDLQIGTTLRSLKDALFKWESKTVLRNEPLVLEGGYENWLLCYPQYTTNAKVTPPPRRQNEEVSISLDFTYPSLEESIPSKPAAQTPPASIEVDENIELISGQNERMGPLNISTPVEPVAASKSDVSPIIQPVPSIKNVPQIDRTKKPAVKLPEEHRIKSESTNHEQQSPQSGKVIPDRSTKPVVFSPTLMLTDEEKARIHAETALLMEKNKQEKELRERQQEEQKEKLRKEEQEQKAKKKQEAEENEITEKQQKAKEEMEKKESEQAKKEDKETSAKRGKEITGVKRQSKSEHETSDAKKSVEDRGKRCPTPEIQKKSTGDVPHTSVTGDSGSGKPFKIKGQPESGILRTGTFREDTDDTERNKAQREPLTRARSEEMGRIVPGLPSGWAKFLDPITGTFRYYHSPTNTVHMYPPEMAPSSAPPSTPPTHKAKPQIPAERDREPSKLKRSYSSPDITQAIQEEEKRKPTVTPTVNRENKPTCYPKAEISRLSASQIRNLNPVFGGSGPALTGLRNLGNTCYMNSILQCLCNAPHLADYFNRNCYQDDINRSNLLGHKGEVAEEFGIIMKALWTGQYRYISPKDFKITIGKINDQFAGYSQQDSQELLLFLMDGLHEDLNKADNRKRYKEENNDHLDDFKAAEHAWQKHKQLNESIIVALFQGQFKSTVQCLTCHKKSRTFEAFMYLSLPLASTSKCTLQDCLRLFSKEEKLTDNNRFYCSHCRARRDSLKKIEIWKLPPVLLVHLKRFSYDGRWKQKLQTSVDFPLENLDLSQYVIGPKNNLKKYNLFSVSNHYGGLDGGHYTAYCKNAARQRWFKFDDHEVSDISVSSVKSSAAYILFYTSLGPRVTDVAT
Procedure, shortened: as §1

USP9X = USP9X (UniProt Q93008)
Chain of USP9X (Q93008 whole entry): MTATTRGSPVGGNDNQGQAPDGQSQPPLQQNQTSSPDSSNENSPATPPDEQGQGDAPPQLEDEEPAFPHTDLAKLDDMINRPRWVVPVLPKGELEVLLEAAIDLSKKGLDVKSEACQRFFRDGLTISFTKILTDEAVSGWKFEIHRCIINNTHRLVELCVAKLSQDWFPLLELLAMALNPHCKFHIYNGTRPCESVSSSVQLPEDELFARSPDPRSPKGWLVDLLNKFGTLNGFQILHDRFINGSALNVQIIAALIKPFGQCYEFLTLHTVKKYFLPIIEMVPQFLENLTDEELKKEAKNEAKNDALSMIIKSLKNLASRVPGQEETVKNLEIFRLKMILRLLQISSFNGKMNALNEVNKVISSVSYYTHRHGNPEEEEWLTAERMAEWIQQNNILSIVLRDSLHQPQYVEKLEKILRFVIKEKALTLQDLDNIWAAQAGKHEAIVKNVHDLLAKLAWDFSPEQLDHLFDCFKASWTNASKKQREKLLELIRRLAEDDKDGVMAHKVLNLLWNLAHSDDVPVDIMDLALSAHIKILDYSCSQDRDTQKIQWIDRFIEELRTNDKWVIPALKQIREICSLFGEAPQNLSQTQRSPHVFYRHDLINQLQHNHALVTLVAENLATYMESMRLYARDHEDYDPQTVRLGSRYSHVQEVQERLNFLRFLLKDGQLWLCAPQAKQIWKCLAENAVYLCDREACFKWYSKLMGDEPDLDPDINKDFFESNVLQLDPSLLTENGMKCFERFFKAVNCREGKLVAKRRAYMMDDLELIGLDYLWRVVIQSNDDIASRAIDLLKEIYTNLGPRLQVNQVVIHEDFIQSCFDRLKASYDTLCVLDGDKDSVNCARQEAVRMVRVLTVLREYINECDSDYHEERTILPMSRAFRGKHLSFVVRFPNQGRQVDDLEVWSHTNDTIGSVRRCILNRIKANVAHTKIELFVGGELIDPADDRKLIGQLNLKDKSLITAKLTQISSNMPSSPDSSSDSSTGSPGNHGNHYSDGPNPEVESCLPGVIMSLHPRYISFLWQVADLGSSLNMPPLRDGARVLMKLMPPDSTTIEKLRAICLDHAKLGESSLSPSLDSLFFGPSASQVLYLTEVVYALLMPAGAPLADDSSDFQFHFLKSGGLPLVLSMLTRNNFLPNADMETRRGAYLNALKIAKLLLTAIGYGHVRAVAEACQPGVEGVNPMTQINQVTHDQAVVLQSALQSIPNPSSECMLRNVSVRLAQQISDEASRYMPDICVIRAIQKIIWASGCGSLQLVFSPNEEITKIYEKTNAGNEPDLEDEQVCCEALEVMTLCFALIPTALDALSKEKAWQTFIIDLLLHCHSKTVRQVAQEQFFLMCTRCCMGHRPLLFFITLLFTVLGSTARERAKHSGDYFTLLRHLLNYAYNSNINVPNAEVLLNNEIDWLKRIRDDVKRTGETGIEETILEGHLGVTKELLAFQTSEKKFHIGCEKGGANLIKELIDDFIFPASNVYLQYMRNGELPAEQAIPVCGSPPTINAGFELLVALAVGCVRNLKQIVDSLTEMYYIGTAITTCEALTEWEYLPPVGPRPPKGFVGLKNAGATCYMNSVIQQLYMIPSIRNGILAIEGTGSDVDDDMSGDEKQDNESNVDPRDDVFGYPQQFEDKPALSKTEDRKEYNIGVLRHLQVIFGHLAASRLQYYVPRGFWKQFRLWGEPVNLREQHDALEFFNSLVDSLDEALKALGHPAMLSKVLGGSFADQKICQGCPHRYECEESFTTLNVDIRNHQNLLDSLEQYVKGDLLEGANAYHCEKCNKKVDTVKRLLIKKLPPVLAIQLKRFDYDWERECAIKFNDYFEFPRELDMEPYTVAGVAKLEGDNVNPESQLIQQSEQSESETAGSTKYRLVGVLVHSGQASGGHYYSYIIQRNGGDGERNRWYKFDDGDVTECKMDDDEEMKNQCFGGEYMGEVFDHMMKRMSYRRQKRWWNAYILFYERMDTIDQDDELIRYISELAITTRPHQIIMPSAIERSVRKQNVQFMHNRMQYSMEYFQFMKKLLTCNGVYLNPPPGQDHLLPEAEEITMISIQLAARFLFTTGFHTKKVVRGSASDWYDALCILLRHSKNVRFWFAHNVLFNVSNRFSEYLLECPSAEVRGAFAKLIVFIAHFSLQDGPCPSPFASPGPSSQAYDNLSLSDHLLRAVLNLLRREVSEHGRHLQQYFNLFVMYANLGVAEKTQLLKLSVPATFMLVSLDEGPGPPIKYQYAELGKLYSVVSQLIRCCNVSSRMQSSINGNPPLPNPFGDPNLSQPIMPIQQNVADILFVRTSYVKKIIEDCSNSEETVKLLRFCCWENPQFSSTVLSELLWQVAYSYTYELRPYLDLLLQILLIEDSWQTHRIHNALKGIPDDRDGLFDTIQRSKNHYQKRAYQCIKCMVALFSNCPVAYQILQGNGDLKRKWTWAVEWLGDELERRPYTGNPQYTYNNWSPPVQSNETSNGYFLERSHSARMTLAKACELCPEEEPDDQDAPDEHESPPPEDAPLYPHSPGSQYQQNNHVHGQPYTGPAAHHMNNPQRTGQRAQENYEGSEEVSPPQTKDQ
Procedure, shortened: as §1

UniProt O00487 = target: UniProt O00487
Chain of UniProt O00487 (O00487 whole entry): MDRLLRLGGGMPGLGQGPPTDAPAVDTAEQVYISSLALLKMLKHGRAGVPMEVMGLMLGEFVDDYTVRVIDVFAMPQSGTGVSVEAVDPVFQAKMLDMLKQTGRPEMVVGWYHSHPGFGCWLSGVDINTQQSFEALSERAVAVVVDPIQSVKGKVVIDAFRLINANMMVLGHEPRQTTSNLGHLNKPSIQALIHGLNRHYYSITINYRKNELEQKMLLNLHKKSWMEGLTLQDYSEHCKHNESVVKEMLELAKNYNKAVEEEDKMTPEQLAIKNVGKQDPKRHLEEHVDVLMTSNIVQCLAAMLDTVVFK
Procedure, shortened: as §1

Measured: log2 ratio of Biotin-Ahx-Ub-VS probe labelling

Cc1cccnc1NC(=O)C1CCN(C(=O)CCl)CC1.Cl
inactive: USP42 -0.427 | USP46 -0.0664 | USP47 -0.337 | USP48 -0.172 | USP5 -0.0361 | USP54 0.628 | USP7 -0.121 | USP8 -0.221 | USP9X -0.327 | UniProt O00487 0.014
